# Measurements from PubChem BioAssay.
# Several values for one entry are separate records, joined by “and”; a condition that tells them apart may be missing. Equal entries are not always repeated. Results filed as inconclusive are left out. Activity calls are given as the source filed them.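 Rule for the calls, unless noted: active = compounds whose cell count with miR-34 switched on is under 0.7 times the count with it off; inactive = the rest.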
# Experiments:
# [1] = liver-stage malaria parasite growth inhibition, primary screen, cell-based, HepG2, luciferase luminescence, HepG2 viability (AID 624349; in the data active = parasite load remaining mostly below about 12%, no sharp cut-off; inactive = mostly above about 10%;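 note: 100% = mean of DMSO negative control wells on the same plate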); conditions: P. berghei liver stage in HepG2, luciferase luminescence, concentration not given here; parasite load remaining: stronger effect = lower value; viability: measured here: HepG2 viability without parasites
# [2] = stimulators of nuclear beta-catenin in C2C12, primary screen, imaging, WNT3A-conditioned medium, mouse C2C12, NPC library (AID 1117326; in the data active = nuclear beta-catenin stimulation mostly above about 4.2%, no sharp cut-off; inactive = mostly below about 10%); conditions: stronger effect = higher value
# [3] = stimulators of insulin release from INS-1E, primary screen, cell-based, 5 mM glucose, NPC library (AID 1117329;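 active = compound raises insulin release from rat beta cells at 5 mM glucose, no numeric limit stated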); conditions: rat INS-1E insulin secretion, at 10 µM, stronger effect = higher value
# [4] = growth inhibition of GSK3B-pretreated HCT116 cells – cell-based, CellTiter-Glo, 0.2 to 20 µM (AID 1117336;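 active = compounds lowering colon cancer cell viability after pretreatment blocking the GSK3B kinase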); conditions: HCT116 viability after GSK3B inhibitor, at 20 µM, stronger effect = higher value
# [5] = inhibition of endothelial tube formation, primary screen, imaging, VEGF stimulated, CD31 staining, tube area, NPC library (AID 1117340;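 active = compound that reduces growth-factor-driven endothelial tube area in a mixed cell culture, no cutoff stated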); conditions: VEGF-stimulated ADSC/ECFC co-culture, at 10 µM, stronger effect = higher value
# [6] = glucagon-like peptide 1 release enhancers, primary assay, NCI-H716 cell line, NPC library (AID 1117341;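 active = compound raises GLP1 secretion from the human gut endocrine cells, with no numeric limit stated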); conditions: NCI-H716 cells, at 10 µM, stronger effect = higher value
# [7] = HCT116 colon cancer cell growth inhibition, primary screen, CellTiter-Glo luminescence, NPC library (AID 1117342;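 active = compounds that lower survival of HCT116 colon cancer cells in the luminescence readout, no numeric limit stated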); conditions: at 20 µM (top of the series)
# [8] = CellTiter-Glo luminescent readout of SW480 viability loss, NPC library primary (AID 1117343;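 active = compounds that lower viability of the colon cancer cells in the luminescence readout, with no numeric limit stated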); conditions: CellTiter-Glo luminescence; at 20 µM (top of the series) unless noted
# [9] = decreased DLD-1 cellular survival, CellTiter-Glo luminescent readout, NPC compound collection, primary HTS (AID 1117346;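 active = compounds that lower survival of DLD-1 colon cancer cells in the luminescence readout, no cutoff given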); conditions: DLD-1 viability, CellTiter-Glo luminescence; at 20 µM (top of the series)
# [10] = differential killing of epithelial or mesenchymal cells, primary screen, imaging, PC-3E GFP, TEM4-18 mCherry, co-culture (AID 1345086;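 active = compounds killing one labelled cell type while sparing the other, by normalised counts and ratio limits, not self-fluorescent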;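 for all read-outs here: cells exposed to compound for 72 h before imaging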;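 for red/green cell ratio (normalised): normalised mesenchymal count divided by normalised epithelial count so high means epithelial killing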); conditions: imaging cell counts, at 1 µM; for red/green cell ratio (normalised): actives lie on both sides, counts scaled to control wells, 1 = unselective
# [11] = sensitizers of A549 cells to miR-34 induction, primary screen, imaging, A549 dox-inducible miR-34, nuclei and caspase counts (AID 1347080); conditions: A549 miR-34 inducible, Hoechst nuclei count, 48 h
# [12] = biological target: NAD(+) hydrolase SARM1 (Homo sapiens) (UniProt Q6SZW1); assay: SARM1 TIR NADase inhibitors, cell lysate, NAD-Glo luminescence (AID 1508614;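 active = compound whose remaining NAD level is above about 45 nM, limit read from the data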;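 note: higher remaining NAD means stronger inhibition of SARM1 NADase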); conditions: SAM-TIR HEK293T lysate NADase, at 1 µM, stronger effect = higher value
# [13] = system: Aerobactin synthetase IucA (Klebsiella pneumoniae); assay: IucA aerobactin synthetase inhibitors, biochemical, Tocris library, absorbance (AID 1345561; call rule not given here;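 note: 100% = enzyme without compound and 0% = no enzyme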); conditions: purified IucA enzyme assay, absorbance (OD) read-out; stronger effect = lower value;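 tested at 8 µM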
# [14] = growth inhibition of DIPG glioma cells, dose response, cell-based, SU-DIPG-XVII, MIPE5.0, CellTiter-Glo, qHTS (AID 1347060; cut-off not given, nearly all actives have AC50 up to about 26 µM); conditions: SU-DIPG-XVII viability, CellTiter-Glo ATP luminescence
# [15] = growth inhibition of DIPG glioma cells, dose response, cell-based, SU-DIPG-XIII, MIPE4.0, CellTiter-Glo, qHTS (AID 1347061; cut-off not given, nearly all actives have AC50 up to about 37 µM;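 note: cells exposed to compound for 48 hours before readout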); conditions: SU-DIPG-XIII viability, CellTiter-Glo ATP luminescence
# [16] = growth inhibition of DIPG glioma cells, dose response, cell-based, JHH-DIPG-1, MIPE4.0, CellTiter-Glo, qHTS (AID 1347062; cut-off not given, nearly all actives have AC50 up to about 27 µM); conditions: JHH-DIPG-1 viability, CellTiter-Glo ATP luminescence
# [17] = SU-DIPG-XXV glioma cell viability, MIPE5.0 library, qHTS (AID 1347068; cut-off not given, nearly all actives have IC50 up to about 30 µM)
# [18] = survival rescue of mitochondrial mutant cells in low glucose, primary screen, MELAS cybrids, Rieske KO mouse fibroblasts, CellTiter-Glo (AID 1508586;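 active = mean z-score across replicates of 1.96 or higher in either the MELAS or the Rieske mutant cell line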;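 note: z relative to plate mean and SD of compound and empty wells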)
# [19] = viability rescue of complex I mutant cybrids, primary screen, cell-based, galactose medium, ATP luminescence (AID 1645843;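 active = z-score of at least 1.8 in each of two replicates, scored against plate mean and spread of sample wells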;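 note: positive z means more ATP and so rescue of galactose-driven cybrid death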); conditions: complex I mutant cybrid cells, 72 h, stronger effect = higher value
# [20] = measured here: epithelial PC-3E GFP cell survival
# [21] = measured here: mesenchymal TEM4-18 mCherry cell survival
# [22] = stronger effect = lower value, cell number ratio, induced over uninduced
# [23] = measured here: relative caspase fold change +Dox/-Dox
# [24] = measured here: total cells with miR-34 induction, stronger effect = lower value
# [25] = measured here: total cells without miR-34 induction
# Chain of NAD(+) hydrolase SARM1 (Homo sapiens) (Q6SZW1 whole entry, looked up): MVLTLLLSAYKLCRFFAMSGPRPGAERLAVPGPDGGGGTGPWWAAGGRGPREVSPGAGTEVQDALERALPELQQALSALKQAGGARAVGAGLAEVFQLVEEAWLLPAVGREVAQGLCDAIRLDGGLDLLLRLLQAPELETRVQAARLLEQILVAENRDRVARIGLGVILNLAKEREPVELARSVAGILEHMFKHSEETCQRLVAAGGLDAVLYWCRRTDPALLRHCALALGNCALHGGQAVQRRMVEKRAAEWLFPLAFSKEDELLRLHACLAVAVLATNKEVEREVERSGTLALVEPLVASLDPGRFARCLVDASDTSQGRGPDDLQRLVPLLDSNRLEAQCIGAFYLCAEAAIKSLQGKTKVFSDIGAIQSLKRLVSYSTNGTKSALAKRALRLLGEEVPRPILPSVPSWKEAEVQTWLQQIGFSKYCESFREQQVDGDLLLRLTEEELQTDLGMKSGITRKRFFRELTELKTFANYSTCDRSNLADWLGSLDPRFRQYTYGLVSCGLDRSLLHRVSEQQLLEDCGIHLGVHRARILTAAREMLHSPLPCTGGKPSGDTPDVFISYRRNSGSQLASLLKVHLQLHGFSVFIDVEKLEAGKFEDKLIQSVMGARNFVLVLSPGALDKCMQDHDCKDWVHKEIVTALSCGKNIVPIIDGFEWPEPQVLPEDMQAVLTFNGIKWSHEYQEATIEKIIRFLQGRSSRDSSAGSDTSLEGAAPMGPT
smiles,measurement,setting,value
CC(O)Cn1cnc2c1c(=O)n(C)c(=O)n2C (stereo unspecified),parasite load remaining,[1],123% (inactive)
same,viability,[1],89%
same,nuclear beta-catenin stimulation,[2]; at 10 µM,3.9% (inactive)
same,nuclear beta-catenin stimulation,"[2]; stimulation, at 2 µM",0.4%
same,insulin secretion stimulation,[3],-0.4% (inactive)
same,viability decrease,[4],24.9% (inactive)
same,tube area decrease,[5],7.5% (inactive)
same,GLP1 secretion stimulation,[6],1.8% (inactive)
same,inhibition of viability,[7],8.77% (inactive)
same,viability decrease (inhibition),[8],26.1% (inactive)
same,viability decrease (inhibition),[9],6.9% (inactive)
same,red/green cell ratio (normalised),[10],0.96 (inactive)
same,normalised cell number,[10]; [20],1.09
same,normalised cell number,[10]; [21],1.04
same,fold change,[11]; [22],0.894 (inactive)
same,fold change,[11]; [23],1.1
same,cell count,[11]; [24],7540
same,cell count,[11]; [25],8430
same,remaining NAD,[12],10 nM (inactive)
CCOCC(O)COc1ccc(NC(=O)CC[S+](C)C)cc1 (stereo unspecified),nuclear beta-catenin stimulation,[2]; at 10 µM,-0.1% (inactive)
same,nuclear beta-catenin stimulation,"[2]; stimulation, at 2 µM",-0.3%
same,insulin secretion stimulation,[3],0.8% (inactive)
same,viability decrease,[4],-7.6% (inactive)
same,tube area decrease,[5],-11.2% (inactive)
same,GLP1 secretion stimulation,[6],-0.3% (inactive)
same,inhibition of viability,[7],0.1% (inactive)
same,viability decrease (inhibition),[8],-6.5% (inactive)
same,viability decrease (inhibition),[9],-3.6% (inactive)
same,remaining activity,[13],96.6% (inactive)
same,outcome,[14],inactive
same,outcome,[15],inactive
same,outcome,[16],inactive
same,outcome,[17],inactive
same,fold change,[11]; [22],0.867 (inactive) and 0.902 (inactive)
same,fold change,[11]; [23],0.938 and 2.11
same,cell count,[11]; [24],8140 and 8470
same,cell count,[11]; [25],9400 and 9390
same,z-score,"[18]; MELAS cybrid survival, CellTiter-Glo 48 h, stronger effect = higher value",-0.246 (inactive)
same,z-score,"[18]; Rieske KO mouse fibroblast survival, CellTiter-Glo 72 h",0.62
same,z-score,[19],-0.075 (inactive)
CC(=O)OCC(=O)[C@@]1(O)CCC2C3CCC4=CC(=O)CC[C@]4(C)C3[C@@H](O)C[C@@]21C (stereo partly specified),parasite load remaining,[1],123% (inactive) and 70.8% (inactive)
same,viability,[1],73.9% and 90.3%
same,nuclear beta-catenin stimulation,[2]; at 10 µM,-1.1% (inactive)
same,nuclear beta-catenin stimulation,"[2]; stimulation, at 2 µM",-0.8%
same,insulin secretion stimulation,[3],-1.3% (inactive)
same,viability decrease,[4],-8% (inactive)
same,tube area decrease,[5],1.6% (inactive)
same,GLP1 secretion stimulation,[6],-3.9% (inactive)
same,inhibition of viability,[7],-1.6% (inactive)
same,viability decrease (inhibition),[8],-3% (inactive)
same,viability decrease (inhibition),[9],-12.5% (inactive)
same,red/green cell ratio (normalised),[10],1.16 (inactive)
same,normalised cell number,[10]; [20],1.24
same,normalised cell number,[10]; [21],1.44
same,fold change,[11]; [22],0.742 (inactive)
same,fold change,[11]; [23],1.6
same,cell count,[11]; [24],6930
same,cell count,[11]; [25],9340
COc1cc(N)c(Cl)cc1C(=O)NC1CCN(CCCOc2ccc(F)cc2)CC1OC (stereo unspecified),parasite load remaining,[1],96.4% (inactive)
same,viability,[1],81.1%
same,nuclear beta-catenin stimulation,[2]; at 10 µM,13% (inactive)
same,nuclear beta-catenin stimulation,"[2]; stimulation, at 2 µM",3.1%
same,insulin secretion stimulation,[3],7.5% (inactive)
same,viability decrease,[4],20.6% (inactive)
same,tube area decrease,[5],-0.4% (inactive)
same,GLP1 secretion stimulation,[6],13.3% (inactive)
same,inhibition of viability,[7],53.9% (active)
same,viability decrease (inhibition),[8],66.7% (active)
same,viability decrease (inhibition),[9],22.4% (inactive)
same,red/green cell ratio (normalised),[10],0.95 (inactive)
same,normalised cell number,[10]; [20],0.93
same,normalised cell number,[10]; [21],0.88
same,fold change,[11]; [22],0.948 (inactive)
same,fold change,[11]; [23],1.94
same,cell count,[11]; [24],8510
same,cell count,[11]; [25],8980
same,z-score,[19],-0.435 (inactive)
NC(=O)c1cc[n+](CC2=C(C(=O)[O-])N3C(=O)[C@@H](NC(=O)Cc4cccs4)[C@H]3SC2)cc1,parasite load remaining,[1],91.4% (inactive)
same,viability,[1],73.4%
same,nuclear beta-catenin stimulation,[2]; at 10 µM,-2.2% (inactive)
same,nuclear beta-catenin stimulation,"[2]; stimulation, at 2 µM",-0.6%
same,insulin secretion stimulation,[3],11.8% (inactive)
same,viability decrease,[4],10.6% (inactive)
same,tube area decrease,[5],-7.6% (inactive)
same,GLP1 secretion stimulation,[6],0.9% (inactive)
same,inhibition of viability,[7],-2.6% (inactive)
same,viability decrease (inhibition),[8],3.4% (inactive)
same,viability decrease (inhibition),[9],5.4% (inactive)
same,red/green cell ratio (normalised),[10],0.75 (inactive)
same,normalised cell number,[10]; [20],1.26
same,normalised cell number,[10]; [21],0.94
same,fold change,[11]; [22],0.969 (inactive)
same,fold change,[11]; [23],0.479
same,cell count,[11]; [24],9810
same,cell count,[11]; [25],10100
same,remaining NAD,[12],10 nM (inactive)
